From PubChem BioAssay
Sampled rows, rich in hits. Any-hit rate of the full collection: about 1.5%.
HttQ103 aggreg – inhibitors of mutant huntingtin aggregate formation in PC12 cells; PC12 HttQ103-GFP aggregates, Acumen cytometry, 40 h; Potency, µM (titrated, usually from 46.1 µM), for the others: at the highest dose activity change, negative = inhibition, most hits filed as inhibitors; hit rate 1.1% among 220,000; note: % is set by controls: 0 for no effect and ±100 for the full control effect; nearly all actives have a fitted effect of over 60% in size
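Inducible Q103 Huntingtin exon 1–GFP PC12 line, 1500 cells/well in phenol red free DMEM with 5% equine and 5% calf serum. Tebufenozide 100 nM induced expression; compounds titrated; aggregates quantified by cytometry.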
Epigenetic reg – epigenetic control regulation, reporter derepression; murine LDR cells, GFP reporter derepression, 30 h; Potency, µM (doses to about 53.9 µM), for the others: at the highest dose GFP activation, usual class: activators; hit rate 0.2% among 280,000; AID 1865; note: % of control where 0% means no effect; nearly all actives have a fitted effect of over 60% in size
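Reporter derepression read as number of fluorescent GFP-positive objects, 20-120 um in size, counted by laser-scanning cytometer. Mouse LDR line with an epigenetically silenced CMV-GFP locus; compound incubation 30 h, 37 C.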
HTT cytoprotect – cytoprotection in Huntington HTT-Q103 PC12 cell model | PC12 HTT-Q103 induced, cytoprotection, ATP luminescence, 40 h | hit rate 0.14% among 230,000 | Potency, µM (series often up to 56.4 µM), inactives show cytoprotection (ATP increase), usual class: activators; note: % of control where 0% means no effect; nearly all actives have a fitted effect of over 45% in size
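Compounds added alongside 100 nM tebufenozide, which induces toxic Q103 huntingtin exon 1-GFP in stable PC12 cells; surviving cells quantified by luminescent ATP measurement. Medium: phenol red-free DMEM, 5% equine and 5% calf serum.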
LMNA splice mod – changes lamin A minigene splicing in HeLa cells | HeLa LMNA splicing GFP/RFP minigene ratio, 48 h | Potency, µM (titrated, usually from 46.1 µM), for inactives: at the top dose ratio change, negative = inhibition, actives largely listed as inhibitors | hit rate 0.01% among 200,000 | AID 1487; active = well fitted inhibition curve with a large enough effect in the signal ratio, with a control signal flat, not every such curve was filed as active; inconclusive = small, poorly fitted or top-dose-only effect, or effect the other way, or a change in a side signal; the % refers to the signal ratio; note: % is set by controls: 0 for no effect and ±100 for the full control effect
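Read-out is the ratio of GFP to DsRed2 object intensity, acquired by 488 nm laser-scanning cytometry on HeLa lamin A-EGFP minigene reporter cells. Compound incubation 48 hrs at 37 °C in Opti-MEM with 2% FBS; DMSO 0.5% final.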
NPSR antagonist – neuropeptide S receptor (human) antagonism, cAMP. CHO-NPSR cells, cAMP TR-FRET, antagonist mode. Potency, µM (doses to about 38.3 µM), for inactives: top-dose activity change, negative = inhibition, most hits filed as inhibitors. hit rate 1% among 220,000; note: % is set by controls: 0 for no effect and ±100 for the full control effect; nearly all actives have a fitted effect of over 50% in size
Target sequence (Q6W5P4 whole entry, looked up): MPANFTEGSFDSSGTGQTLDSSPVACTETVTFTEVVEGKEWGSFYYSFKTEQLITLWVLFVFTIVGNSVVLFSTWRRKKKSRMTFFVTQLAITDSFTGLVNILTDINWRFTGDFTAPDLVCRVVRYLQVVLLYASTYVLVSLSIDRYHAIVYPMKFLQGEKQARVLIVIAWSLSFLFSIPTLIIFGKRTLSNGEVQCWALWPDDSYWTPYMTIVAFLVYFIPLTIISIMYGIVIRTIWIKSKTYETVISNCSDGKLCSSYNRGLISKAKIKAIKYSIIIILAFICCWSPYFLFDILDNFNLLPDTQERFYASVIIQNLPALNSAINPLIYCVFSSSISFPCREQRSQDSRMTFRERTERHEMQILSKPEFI
An asterisk follows results filed as active; ? = inconclusive; . = not tested or not shown; ! = not confirmed by another sample; [ ] = remark or other dose. Unless noted, calls come from the whole dose curve; as a rule, active = well fitted curve in the direction sought with a large enough effect; inconclusive = small, poorly fitted or top-dose-only effect, or another doubt; inactive = no such curve, though single readings can be large; an effect the other way counts as inactive or inconclusive. Potency is the fitted concentration of half-maximal effect.

SMILES	HttQ103 aggreg	Epigenetic reg	HTT cytoprotect	LMNA splice mod	NPSR antagonist
CCOc1ccc(C(=O)N/N=C/c2cccc3cccnc23)cc1	3.5µM*	1%	-64%	?	-14%[46.1 µM]
COc1ccccc1-c1cc(C(F)(F)F)nc(S(=O)(=O)CCCC(=O)NC(C)C)n1	-17%[9.22 µM]	-1%	-108%	?	?
O=P(c1ccccc1)(c1ccccc1)c1nc(-c2ccccc2)oc1N1CCOCC1	-28%[9.22 µM]	0%	21%[10 µM]	.	-8%
C(=N\Nc1nc(Nc2ccccc2)nc(Nc2ccccc2)n1)/c1ccncc1	.	1%	.	6%[46 µM]	3%
CC1=N/C(=C\c2ccc3c(c2)OCO3)C(=O)N1c1ccc(C(=O)O)cc1	9%	-1%	11%[0.074 µM]	4%	-25%
COc1ccc(N2Cc3cccc(C(=O)Nc4ccc(C(C)C)cc4)c3C2=O)cc1	.	-1%	.	.	.
Cc1ccccc1NC(=O)CSc1nc2c(c(-c3ccco3)c1C#N)CCCC2	-4%[9.22 µM]	0%	5%	2%	10µM*
CCOC(=O)c1sc(NC(=O)CSc2n[nH]c(-c3ccccc3)n2)c(C#N)c1C	20µM*	-2%	1%[10 µM]	-23%	-3%[46.1 µM]
O=C(O)c1ccc(/C=N\N=C2c3ccccc3-c3ccccc32)cc1	.	.	-8%[10 µM]	.	.
CCN(CC)S(=O)(=O)c1ccc(NC(=O)c2ccc(Sc3nncn3C)c([N+](=O)[O-])c2)cc1	27%	7%	-1%[1.9 µM]	-8%	11%
COC(=O)Cc1ccc2sc(-c3ccccc3)nc2c1	7%	-2%	10%[10 µM]	16%	-14%
O=C(COC(=O)C1CC1)c1c[nH]c2ccccc12	0.032µM*	-16%	.	-17%	-10%[46.1 µM]
CC1=NN(c2ccccc2)C(=O)/C1=C/c1cccs1	7%	-2%	-2%[10 µM]	-5%	14%
O=C(Nc1ccccc1Br)N1CCC(CN2CCCC2)CC1	.	0%	.	?	.
CCN(C(=O)c1cc2cc(Br)cc(OC)c2oc1=O)c1ccccc1	.	2%	.	.	.
CS(=O)(=O)NNC(=O)CN1C(=O)C2C3C=CC(C3)C2C1=O (configuration not stated)	0.032µM*	-3%	-15%	13%[46 µM]	25%
O=[N+]([O-])c1ccc(/C=N/Nc2nc(N3CCCCCC3)nc(N3CCCCCC3)n2)o1	7.1µM*	?	-15%[10 µM]	7%	6.3µM*
CCNc1nc(NCC)nc(N(C#N)CCOc2ccccc2)n1	.	-1%	.	.	-16%
COc1ccc(Nc2ncc3c(n2)CCN(Cc2ccc(Br)s2)C3)c(OC)c1	.	-4%	.	-19%[46 µM]	.
O=C(CN1CCN(c2ncccn2)CC1)N1CCCc2c1c(=O)oc1ccc(O)cc21	?	5%	20%[10 µM]	5%	-12%[46.1 µM]
O=C(O)/C=C\C(=O)Nc1ccccc1C#Cc1ccc(Br)cc1	14%	0%	-20%[10 µM]	?	13µM*
Cc1nc(NCCN2CCOCC2)c2oc3ccccc3c2n1	-9%	-5%	-8%	8%	4%[46.1 µM]
CCS(=O)(=O)c1ccc(N=Nc2ccc(O)c3ncccc23)c(OC)c1	?	3.5µM*	-199%	.	14%
Cc1cc(C)cc(N(CC(=O)O)S(=O)(=O)c2cccnc2)c1	.	.	-8%	.	.
Cc1nnc(NC(=O)CSc2nnnn2Cc2ccccc2)s1	0.35µM*	-2%	?	-1%	-7%[46.1 µM]
SMILES	HttQ103 aggreg	Epigenetic reg	HTT cytoprotect	LMNA splice mod	NPSR antagonist
O=S(=O)(c1ccccc1)c1nc(-c2cccs2)oc1SCc1ccc(F)cc1	.	12%	.	.	.
Cc1sc2ncnc(NCC3COc4ccccc4O3)c2c1C (configuration not stated)	?	0%	30%[10 µM]	?	14%
O=C(CCl)NCc1cc(-c2ccc(Cl)cc2)no1	35µM*	0%	-198%	.	11%
COc1cc(C(N)=O)ccc1OCc1ccccc1	4%	-1%	-29%	4%	-12%[46.1 µM]
COc1c(N2CCNC(C)C2)c(F)cc2c(=O)c(C(=O)O)cn(C3CC3)c12 (configuration not stated)	27%	5%	3.2µM*!	.	.
COc1cccc2[nH]c3c(N4CCN(Cc5ccc6c(c5)OCO6)CC4)ncnc3c12	?	13%	-71%	?	?
Cc1ccc(F)c([C@H]2[C@H]3C=CC[C@@H](C)[C@@H]3C(=O)N2Cc2ccccc2)c1	-45%[9.22 µM]	-1%	-30%[10 µM]	.	?
CO[C@@H]1COC(=O)C/C=C\[C@@H](C)[C@H](OC)COC(=O)[C@H](COCc2ccccc2)NC(=O)C/C=C\[C@H]1C	.	-2%[10.1 µM]	3.2µM*	.	.
CCc1nn(-c2ccccc2)c2nc(-c3ccc(O)cc3)c3cc(OC)c(OC)cc3c12	.	-2%	.	.	.
O=C1NC(=S)N/C1=C\c1ccc(N2CCOCC2)cc1	17%	5%	.	.	-28%
Cc1ccc(CN2CCN(C3CCN(C(=O)c4ccc(C)cc4)CC3)C(=O)C2=O)cc1	.	-2%	.	.	.
COc1ccc(N2C(=O)c3ccccc3NC2c2ccc(OC)c(CSc3ccccn3)c2)cc1 (configuration not stated)	-5%	1%	-52%	3%	13µM*
Cc1cc(-c2ccc(N=Nc3c(S(=O)(=O)O)cc4cc(S(=O)(=O)O)cc(N)c4c3O)c(C)c2)ccc1N=Nc1c(S(=O)(=O)O)cc2cc(S(=O)(=O)O)cc(N)c2c1O	0.02µM*	.	-23%	.	.
O=C(CCCn1ccc2cc(S(=O)(=O)N3CCCC3)ccc21)NCc1ccc(Cl)cc1	.	5%	.	.	.
COc1ccc(C2C3=C(CC(C)(C)CC3=O)Oc3ncn(Cc4ccccc4)c(=N)c32)cc1 (configuration not stated)	-19%	-4%	4µM*	-7%	-27%[46.1 µM]
O=C(Nc1cccc(F)c1)c1cc(S(=O)(=O)N2CCOCC2)cs1	-2%[9.22 µM]	0%	19%[10 µM]	?	8%
Cc1cc(/C=N/n2cnnc2)c(C)n1-c1ccc(OCc2ccc(Cl)cc2Cl)cc1	6.3µM*	1%	-55%	?	?
c1ccc(-c2nc3nonc3nc2-c2ccccc2)cc1	3.2µM*	5%	-140%	?	-2%[46.1 µM]
NC(=O)C[n+]1cccc2ccccc21	3%	0%	14%	5%	-5%[46.1 µM]
CN1C(=O)C2(OCC(COc3ccc(Cl)cc3)O2)c2ccccc21 (configuration not stated)	1µM*	-2%	11%	?	-9%[46.1 µM]
O=NC1=C(c2c(O)[nH]c3ccccc23)CCCC1	1%	5%	-4%	-8%	1%[46.1 µM]
COc1cc2nc(/C=C/c3ccc(N(C)C)cc3)sc2cc1SC	?	11µM*	17%[10 µM]	?	-20%[46.1 µM]
CCCCN1C=CC(=C2N=c3cccc([N+](=O)[O-])c3=N2)C=C1	0.89µM*	-1%	24%[10 µM]	-12%	9%
